# The whole screen tested about 16,000 compounds, of which about 4,000 (25%) were called active. About 26% were inconclusive and are not listed. Only a sample is shown. Values without a mark were called inactive. The call rests on the fitted dose curve; in most records, active means well fitted curve in the direction sought with a large enough effect; inconclusive means small, poorly fitted or top-dose-only effect, or effect the other way; inactive means no such curve, though single readings can be large or run the other way.
# Biological target: Cytochrome P450 2C9 (Homo sapiens) (UniProt P11712)
# Sequence (P11712 whole entry, looked up): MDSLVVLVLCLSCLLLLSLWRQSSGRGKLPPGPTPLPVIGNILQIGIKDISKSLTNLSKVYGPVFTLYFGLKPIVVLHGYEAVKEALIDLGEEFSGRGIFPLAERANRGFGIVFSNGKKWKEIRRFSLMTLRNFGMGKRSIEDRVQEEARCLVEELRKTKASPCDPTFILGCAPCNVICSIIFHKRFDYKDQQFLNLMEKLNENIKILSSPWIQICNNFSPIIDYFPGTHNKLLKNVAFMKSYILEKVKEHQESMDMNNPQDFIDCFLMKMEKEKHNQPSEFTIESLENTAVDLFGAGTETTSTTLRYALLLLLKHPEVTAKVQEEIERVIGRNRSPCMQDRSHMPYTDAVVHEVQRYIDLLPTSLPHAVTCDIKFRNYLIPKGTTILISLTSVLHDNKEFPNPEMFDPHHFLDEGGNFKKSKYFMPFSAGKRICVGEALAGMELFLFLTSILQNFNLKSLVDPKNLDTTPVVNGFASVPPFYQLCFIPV
# Test: Cytochrome panel assay with activity outcomes
# Settings: recombinant CYP, pro-luciferin dealkylation, luminescence, p450-cyp2c9; series mostly up to 57.1 µM; activity, negative = inhibition: at the top concentration
# On the % scale 0 is the no-effect control and ±100 the full control effect.
Structure (SMILES),"activity, negative = inhibition",AC50
Cc1ccc(C(=O)CNc2nc3c(c(=O)[nH]c(=O)n3C)n2Cc2ccccc2)cc1,,0.891 µM (active)
COC(=O)N1CCC2(CCCN(C(c3ccccc3)c3ccccc3)C2)CC1,,31.6 µM (active)
COc1ccc(C)cc1NC(=O)CCC(=O)Nc1nnc(C(F)(F)F)s1,,1.26 µM (active)
Cn1cccc1C(=O)N1CCC2(CC1)CN(Cc1ccc(C#N)cc1)C2,17.7%,
Cc1cc(Nc2ccccc2)nc(N)n1,-3.06%,
CCc1cc2c(=O)c(-c3cnn(-c4ccccc4)c3)coc2c(CN2CCOCC2)c1O,,2.51 µM (active)
CC1(C)S[C@@H]2[C@H](NC(=O)[C@@H](N)c3ccccc3)C(=O)N2[C@H]1C(=O)O[C@H]1OC(=O)c2ccccc21,,inactive
COc1ccc(CNc2ncncc2-c2cccc(C#N)c2)c(OC)c1,-28.7% [at 2.29 µM],
c1ccc2sc(SCSc3nc4ccccc4s3)nc2c1,-1.3% [at 11.4 µM],
CN1CCN(c2ncc3nc(-c4cccc(C#N)c4)c(=O)n(CCC#N)c3n2)CC1,-17.2%,
COCCNc1cc(-c2ccccc2C(F)(F)F)ncn1,6.38% [at 2.29 µM],
CS(=O)(=O)Nc1cccc(-c2cncnc2Nc2ccc(F)cc2)c1,-8.15% [at 2.29 µM],
COc1ccc(C2C(C#N)=C(N)N(Nc3ccccc3)C3=C2C(=O)CC(C)(C)C3)cc1C (stereo not drawn),,1.58 µM (active)
COC(=O)CNC(=O)CCCCC(=O)NCC(=O)OC,5.38%,
CCOC(=O)c1cc(NC(=O)c2ccc(C)cc2)c(=O)oc1-c1ccccc1,-18%,
Cc1cccc(CNc2cc(-c3cccc(C#N)c3)ncn2)c1,3.34% [at 2.29 µM],
CCCn1nnnc1NC(=O)COc1ccc(Cl)cc1C,,10 µM (active)
O=C(OCc1nnc(-c2ccccc2)o1)c1ccc2c(c1)OCCO2,,7.94 µM (active)
COCCn1c(=O)c(-c2cc(F)cc(F)c2)nc2cnc(N3CCNCC3)nc21,,1.26 µM (active)
COCC(=O)N1CCC[C@@]2(CCN(C(c3ccccc3)c3ccccc3)C2)C1,-20.6%,
NC(=S)SCCC(=O)O,-6.98% [at 11.4 µM],
FC(F)(F)c1nnc2c(Sc3ccc(Cl)cc3)nc3ccccc3n12,-15.9%,
CN1CCN(c2ncc3nc(-c4cccs4)c(=O)n(CCc4ccccc4)c3n2)CC1,3.63%,
C#CCCCO/N=C1/[C@H]2O[C@@H]2[C@@H](O)[C@H]2[C@H]1CCn1c(=O)n(C)c(=O)n12,4.28% [at 11.4 µM],

Structure (SMILES),"activity, negative = inhibition",AC50
CN(C)C(=O)c1ccc(-c2ccc3ncnc(Nc4ccccc4)c3c2)cc1,15.4% [at 2.29 µM],
NC(=O)c1ccc(-c2nc(-c3ccc4c(c3)OCO4)c(-c3ccccn3)[nH]2)cc1,-18.5%,
Cc1nc(SCC(=O)c2cc3ccccc3oc2=O)c(C#N)c(C)c1C(=O)Nc1ccccc1,,0.794 µM (active)
C[C@@]1(CCOCc2ccccc2)NC(=O)NC1=O,-8.7% [at 11.4 µM],
c1ccc(-c2cccc(N3CCC4(CCNCC4)CC3)c2)cc1,-3.68%,
O=c1cc(CN2CCN(c3ccc(F)cc3)CC2)c2cc3c(cc2o1)CCCC3,-15.2%,
COc1ccc(CNc2ncnc3ccc(-c4ccc(C(=O)N(C)C)cc4)cc23)c(OC)c1,1.99% [at 2.29 µM],
O=C1C2CCCN2c2ccc(S(=O)(=O)N3CCOCC3)cc2N1Cc1cccc(C(F)(F)F)c1 (stereo not drawn),,5.01 µM (active)
Cc1cc(C)n(-c2ccc(C(=O)Nc3cc(C(F)(F)F)ccc3N3CCOCC3)cc2)n1,,0.0794 µM (active)
Cc1c(Br)c([N+](=O)[O-])nn1CC(=O)NCc1cccs1,-30.1%,
FC(F)(F)c1ccccc1-c1cc(NCCN2CCOCC2)ncn1,26.8% [at 2.29 µM],
COC(=O)N1CCC2(CCN(C(=O)Nc3ccccc3)CC2)CC1,-6.23%,
O=C(c1ccco1)N1CCC2(CCCN(C(c3ccccc3)c3ccccc3)C2)CC1,,12.6 µM (active)
CC[C@H](C)[C@@H]1O[C@]2(CC[C@@H]1C)C[C@H]1C[C@H](CC=C(C)[C@@H](O[C@H]3C[C@H](OC)[C@H](O[C@H]4C[C@H](OC)[C@H](O)[C@H](C)O4)[C@H](C)O3)[C@@H](C)C=CC=C3CO[C@@H]4[C@@H](O)C(C)=C[C@H](C(=O)O1)[C@@]34O)O2,-17.5%,
Cc1ccccc1-c1nccc(NCc2cccnc2)n1,-17.5% [at 2.29 µM],
COc1ccc(S(N)(=O)=O)cc1C(=O)NCCCN1CCN(c2ccc(C)cc2)CC1,-17.8%,
CCn1cc(C(=O)O)c(=O)c2cnc(N3CCNCC3)nc21,12.3% [at 25.6 µM],
c1ccc2cc(C3=NCCN3)ncc2c1,-10.6%,
CC(Oc1ccccc1)c1ccnn1S(=O)(=O)c1ccccc1 (stereo not drawn),,4.47 µM (active)
Cc1ccc2nc(Nc3nc(-c4ccccc4)cc(=O)[nH]3)nc(C)c2c1,,2.82 µM (active)
COc1cccc(OC)c1OCCCCN1CCCC1,7.15%,
N#Cc1cccc(NC(=O)N2CCC3(CC2)CCN(C(=O)c2ccco2)CC3)c1,-22.8%,
O=C(O)[C@@H](O)Cc1ccccn1,-2.15% [at 11.4 µM],
COCCn1c(=O)c(-c2cc(F)cc(F)c2)nc2cnc(N3CCOCC3)nc21,2.7%,

Structure (SMILES),"activity, negative = inhibition",AC50
O=c1c(-c2ccccc2)nc2cnc(N3CCOCC3)nc2n1C[C@H]1CCCO1,-7.43%,
CCc1c(C(=O)O)[nH]c2ccc(Br)cc12,,15.8 µM (active)
COc1ccccc1CN1CC2(CCN(C(=O)c3cnccn3)CC2)C1,9.97%,
COC(=O)[C@@]1(Cc2ccc(F)cc2)[C@H]2c3cc(C(=O)N4CCCC4)n(Cc4ccc(C)o4)c3C[C@H]2CN1C(=O)c1ccccc1,,3.98 µM (active)
Cc1cnc(CNc2nc(-c3cccnc3)nc3ccccc23)cn1,16.9% [at 2.29 µM],
c1cn(-c2ccnc(-c3ccc4c(c3)OCO4)n2)cn1,4.3% [at 2.29 µM],
CS(=O)(=O)N1CCC2(CCCN(c3ncccn3)C2)CC1,-13.1%,
O=C(N/N=C/c1ccc2cccc(OCc3ccccc3)c2n1)c1ccc(Br)cc1,,3.55 µM (active)
c1ccc(-c2c3ccccc3nc3[nH]c4ccccc4c23)cc1,,10 µM (active)
Cc1ccc2nc(Nc3ccccc3O)nc(-c3ccccc3)c2c1,,8.91 µM (active)
O=S(=O)(O)[C@@H](c1ccccc1)[C@@H](O)c1ccccc1,3.25% [at 11.4 µM],
CCCCC1CCC(c2nc(-c3ccccn3)no2)CC1 (stereo not drawn),,14.1 µM (active)
CCOC(=O)Cn1c(CN(Cc2ccccc2)Cc2ccccc2)nc2c1c(=O)[nH]c(=O)n2C,,14.1 µM (active)
CN(C)c1ncc2nc(-c3ccc(F)cc3)c(=O)n(Cc3cccs3)c2n1,-2.96%,
CC(/C=C/c1ccccc1)=N/NC(=O)CNC(=O)c1ccc2c(c1)OCO2,-26%,
CC(C)CO/N=C1/C[C@@H](O)[C@@H](O)[C@@H]2[C@@H]3C(=O)N(C[C@@H]4CCCO4)C(=O)[C@H]3CC[C@@H]12,18.7% [at 11.4 µM],
O=C(O)/C(=C\c1ccccc1)c1ccccc1,-20.6% [at 11.4 µM],
COc1ccccc1CN1CCCC2(CCNCC2)C1,-6.14%,
C=CCC(NCc1ccco1)c1ccc(OC)cc1 (stereo not drawn),-46.1%,
CC(=O)OC1COC(N2CCc3cc([N+](=O)[O-])ccc32)C(OC(C)=O)C1OC(C)=O (stereo not drawn),,0.891 µM (active)
CCNc1ncc2nc(-c3ccc(Cl)cc3)c(=O)n(Cc3ccc(F)cc3)c2n1,16.8%,
O=C(CC(=O)N/N=C\c1c(Cl)cccc1Cl)NCc1ccccc1,-20.1%,
N#CCCn1c(=O)cnc2cnc(N3CCOCC3)nc21,22.8%,
O=C(CCc1ccccc1)NNC(=O)c1ccco1,-10.8%,

Structure (SMILES),"activity, negative = inhibition",AC50
CCOC(=O)c1[nH]c2cc(OC)c(OC)cc2c1NC(=O)c1nonc1C,,0.708 µM (active)
COCCNc1nc(-c2ccccc2OC)nc2ccccc12,5.14% [at 2.29 µM],
Cc1cccc(N2CCN(c3ccc(NC(=O)/C=C(/C(=O)O)c4ccccc4)cc3)CC2)c1,-27%,
COc1ccc(S(=O)(=O)Nc2ccc(S(=O)(=O)N3CCCCC3)cc2)cc1C,,0.355 µM (active)
Cc1cnc(C(=O)OCC(=O)NC(C)C)cn1,0.966%,
Cc1ccc(SCC(=O)NNC(=O)C2CCCCC2)cc1,7.23%,
CC(C)(C)c1cc(/C=C(\C#N)C(N)=S)cc(C(C)(C)C)c1O,,0.1 µM (active)
CN(C)c1ncnc2c1ncn2CCn1cnc2c(N(C)C)ncnc21,-7.75% [at 11.4 µM],
Cc1sc2nc(C3CC3)nc(SCC(=O)N3CC(=O)Nc4ccccc43)c2c1C,,1 µM (active)
Cc1cc(C)c(C#N)c(SCc2cc3c(cc2Cl)OCO3)n1,,3.16 µM (active)
COC(=O)[C@@H]1CC[C@H](C)[C@@H](c2ccc(C)cc2)N1C(=O)c1ccc(/C=N\OC[C@@H](C)[C@H](OCc2ccccc2)C(C)C)cc1,-24.2% [at 11.4 µM],
C[N+](C)(C)c1cc2c(nn1)Nc1ccccc1S2,-3.44% [at 11.4 µM],
O=C(/C=C/c1cccnc1)c1ccc(NC(=O)c2cccc(Br)c2)cc1,,4.47 µM (active)
Cc1oc(-c2ccccc2F)nc1CS(=O)(=O)CC(=O)NCCCN(C)C1CCCCC1,-21.4%,
CC(C)n1nnnc1SCC(=O)NCCc1ccccc1,,15.8 µM (active)
Cc1ccc(Sc2cc(Cl)nc(N)n2)cc1,,inactive
Cc1ccccc1-c1cncnc1N1CCN(C)CC1,18.6% [at 2.29 µM],
CCCCCCCC/C=C\CCCCCCCC(=O)NCc1ccc(O)c(OC)c1,-9.24%,
CNc1cc(N2CCCCCC2)ccc1[N+](=O)[O-],,6.31 µM (active)
Cc1ccc(C(=O)Nc2cc(Cl)ccc2OC(=O)c2ccc(C)cc2)cc1,,14.1 µM (active)
O=c1[nH]cc(CS(=O)(=O)Cc2c[nH]c(=O)[nH]c2=O)c(=O)[nH]1,-2.59% [at 11.4 µM],
